Measured values reported in ChEMBL document CHEMBL3988442, “University of Dundee, Small-Polar-MMV Screening Library” (2021).
For some of these results: Entries with a potency or affinity are not part of this list.

How the values were obtained:
Set-up in all cases: scale not given: direction of the effect not stated beside the values
[1] = target: Protein translocase subunit SecA (Escherichia coli (strain K12)) (UniProt P10408); assay: Assay to Identify E. coli SecA ATPase Inhibitors; type: functional; settings: 30 µM
Sequence of Protein translocase subunit SecA (Escherichia coli (strain K12)) (P10408 whole entry): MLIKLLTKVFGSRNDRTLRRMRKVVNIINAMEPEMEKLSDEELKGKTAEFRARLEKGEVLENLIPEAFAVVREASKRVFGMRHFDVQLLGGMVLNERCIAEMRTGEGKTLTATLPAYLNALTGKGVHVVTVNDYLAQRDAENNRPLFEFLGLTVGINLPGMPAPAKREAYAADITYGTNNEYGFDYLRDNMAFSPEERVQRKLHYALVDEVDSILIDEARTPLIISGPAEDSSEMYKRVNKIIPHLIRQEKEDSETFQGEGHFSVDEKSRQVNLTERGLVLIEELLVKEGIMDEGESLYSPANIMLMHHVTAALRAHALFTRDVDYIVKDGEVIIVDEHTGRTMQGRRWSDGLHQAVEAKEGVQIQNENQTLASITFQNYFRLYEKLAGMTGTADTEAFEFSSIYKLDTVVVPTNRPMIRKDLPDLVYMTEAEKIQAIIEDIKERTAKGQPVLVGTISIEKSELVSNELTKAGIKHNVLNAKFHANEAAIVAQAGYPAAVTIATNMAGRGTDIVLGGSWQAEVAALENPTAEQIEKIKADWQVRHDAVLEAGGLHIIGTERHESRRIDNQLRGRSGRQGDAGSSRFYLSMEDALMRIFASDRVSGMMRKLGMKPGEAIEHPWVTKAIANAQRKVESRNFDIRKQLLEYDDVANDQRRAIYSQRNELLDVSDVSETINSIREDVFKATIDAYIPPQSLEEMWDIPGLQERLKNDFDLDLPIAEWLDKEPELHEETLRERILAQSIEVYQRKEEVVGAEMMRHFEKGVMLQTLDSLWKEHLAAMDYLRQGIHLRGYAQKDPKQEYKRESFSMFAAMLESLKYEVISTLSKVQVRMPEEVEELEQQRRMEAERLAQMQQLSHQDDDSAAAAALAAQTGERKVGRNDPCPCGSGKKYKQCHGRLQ

[2] = target: T1, Ubiquitin-activating enzyme e1, putative (Leishmania donovani (strain BPK282A1)) (UniProt E9BSI1); assay: Leishmania donovani Ubiquitin Activating Enzyme (LdE1); type: functional; settings: 30 µM
T1 sequence (whole entry): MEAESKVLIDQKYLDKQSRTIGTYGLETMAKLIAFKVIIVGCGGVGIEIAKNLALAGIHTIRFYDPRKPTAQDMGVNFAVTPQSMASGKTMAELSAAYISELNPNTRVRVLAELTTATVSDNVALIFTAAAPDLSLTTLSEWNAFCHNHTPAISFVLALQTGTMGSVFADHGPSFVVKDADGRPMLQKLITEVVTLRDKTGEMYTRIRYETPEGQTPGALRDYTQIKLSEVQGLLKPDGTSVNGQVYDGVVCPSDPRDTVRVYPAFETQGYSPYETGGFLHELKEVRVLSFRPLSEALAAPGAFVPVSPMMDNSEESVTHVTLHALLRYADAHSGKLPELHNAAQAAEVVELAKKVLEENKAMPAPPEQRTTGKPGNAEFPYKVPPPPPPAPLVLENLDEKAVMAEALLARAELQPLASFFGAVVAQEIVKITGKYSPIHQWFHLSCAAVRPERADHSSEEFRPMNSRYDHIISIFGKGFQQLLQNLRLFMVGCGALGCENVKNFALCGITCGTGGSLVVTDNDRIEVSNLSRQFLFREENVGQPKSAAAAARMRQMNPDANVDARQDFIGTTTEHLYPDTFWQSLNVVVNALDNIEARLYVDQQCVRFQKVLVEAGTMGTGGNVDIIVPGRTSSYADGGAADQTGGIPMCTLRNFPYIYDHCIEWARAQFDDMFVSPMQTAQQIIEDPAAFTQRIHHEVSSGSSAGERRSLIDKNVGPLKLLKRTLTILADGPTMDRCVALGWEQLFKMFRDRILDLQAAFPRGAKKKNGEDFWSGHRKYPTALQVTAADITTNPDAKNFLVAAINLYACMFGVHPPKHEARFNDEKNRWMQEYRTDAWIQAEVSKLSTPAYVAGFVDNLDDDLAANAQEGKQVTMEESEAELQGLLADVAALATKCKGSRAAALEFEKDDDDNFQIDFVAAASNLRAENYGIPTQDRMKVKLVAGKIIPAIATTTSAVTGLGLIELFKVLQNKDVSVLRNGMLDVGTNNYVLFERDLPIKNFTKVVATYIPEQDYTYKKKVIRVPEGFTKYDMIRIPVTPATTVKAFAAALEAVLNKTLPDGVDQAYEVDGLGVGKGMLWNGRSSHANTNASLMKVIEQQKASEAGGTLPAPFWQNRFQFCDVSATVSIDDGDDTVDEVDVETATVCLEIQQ

[3] = target: AMP-activated protein kinase, AMPK (Homo sapiens) (UniProt P54646+O43741+P54619+Q9UGJ0+Q9Y478+Q13131+Q9UGI9); assay: AMP-dependent Kinase enzyme assay. An in vitro enzyme assay that detects ADP turnover that is directly proportional to AMPK activity. This uses naive AMPK that is activated during the assay with MK-8722; type: functional; settings: 30 µM
[4] = target: Sialic acid-binding Ig-like lectin 9 (Homo sapiens) (UniProt Q9Y336); assay: Hs-Siglec9 ALPHAscreen SOP 20170721; settings: 10 µM
Sequence of Sialic acid-binding Ig-like lectin 9 (Homo sapiens) (Q9Y336 whole entry): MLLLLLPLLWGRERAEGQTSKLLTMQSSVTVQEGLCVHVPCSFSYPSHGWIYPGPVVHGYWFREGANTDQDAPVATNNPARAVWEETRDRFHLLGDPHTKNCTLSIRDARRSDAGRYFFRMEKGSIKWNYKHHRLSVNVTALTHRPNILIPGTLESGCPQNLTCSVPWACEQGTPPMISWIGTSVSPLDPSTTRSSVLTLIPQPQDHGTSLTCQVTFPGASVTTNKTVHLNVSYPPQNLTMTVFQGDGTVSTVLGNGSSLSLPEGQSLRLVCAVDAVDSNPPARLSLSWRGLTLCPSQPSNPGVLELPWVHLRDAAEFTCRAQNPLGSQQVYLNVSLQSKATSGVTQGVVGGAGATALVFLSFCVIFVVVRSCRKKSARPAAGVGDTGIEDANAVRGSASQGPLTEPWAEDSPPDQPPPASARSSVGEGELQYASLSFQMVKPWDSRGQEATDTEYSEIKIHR

Trypanosoma cruzi = assay: Trypanosoma cruzi phosphomannomutase and mannose-1-phosphate guanylyltransferase assay; type: functional; settings: 10 µM
[5] = target: T2, Arginase-2, mitochondrial (Homo sapiens) (UniProt P78540); assay: in vitro enzyme assay to detect the production of urea directly proportional to the activity of Arginase II; type: functional; settings: 33.3 µM; also: in the data most compounds retested in dose-response had high values
T2 sequence (whole entry): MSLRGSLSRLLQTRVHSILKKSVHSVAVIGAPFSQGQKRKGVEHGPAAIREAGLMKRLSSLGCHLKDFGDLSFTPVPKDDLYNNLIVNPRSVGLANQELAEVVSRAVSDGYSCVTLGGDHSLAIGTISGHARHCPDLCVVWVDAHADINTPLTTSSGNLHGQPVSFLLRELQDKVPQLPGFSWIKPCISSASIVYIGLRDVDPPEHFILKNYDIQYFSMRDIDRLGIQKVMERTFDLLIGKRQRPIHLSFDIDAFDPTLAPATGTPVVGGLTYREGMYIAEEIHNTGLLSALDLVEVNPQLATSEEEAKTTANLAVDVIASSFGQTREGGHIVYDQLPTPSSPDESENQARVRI

[6] = target: T3, Proteasome subunit beta (Trypanosoma cruzi) (UniProt O96673); assay: Trypanosoma cruzi proteasome chymotrypsin-like activity (TcProtChymo) assay.; also: in the data most compounds retested in dose-response had high values; type: functional; settings: 9.37 µM
T3 sequence (whole entry): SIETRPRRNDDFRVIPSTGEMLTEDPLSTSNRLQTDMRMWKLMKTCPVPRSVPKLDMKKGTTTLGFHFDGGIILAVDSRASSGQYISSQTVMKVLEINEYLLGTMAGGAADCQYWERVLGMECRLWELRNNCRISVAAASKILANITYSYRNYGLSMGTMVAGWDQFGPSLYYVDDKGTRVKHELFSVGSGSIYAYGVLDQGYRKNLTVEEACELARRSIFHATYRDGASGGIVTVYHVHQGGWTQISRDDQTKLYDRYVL

Homo sapiens = species on record: Homo sapiens; assay: To identify inhibition of the IFN signalling (Jak-Stat) pathway via expression of an eGFP reporter gene under the control of an IFN-stimulated response element (ISRE) containing MxA promoter.; type: functional; settings: 30 µM
[7] = target: T4, Tyrosyl-tRNA synthetase, putative (Trypanosoma cruzi (strain CL Brener)) (UniProt Q4DSP6); assay: Trypanosoma cruzi tyrosyl tRNA synthetase (TcYRS) _High Tyrosine SOP; type: functional; settings: 30 µM; also: in the data most compounds retested in dose-response had high values
T4 sequence (whole entry): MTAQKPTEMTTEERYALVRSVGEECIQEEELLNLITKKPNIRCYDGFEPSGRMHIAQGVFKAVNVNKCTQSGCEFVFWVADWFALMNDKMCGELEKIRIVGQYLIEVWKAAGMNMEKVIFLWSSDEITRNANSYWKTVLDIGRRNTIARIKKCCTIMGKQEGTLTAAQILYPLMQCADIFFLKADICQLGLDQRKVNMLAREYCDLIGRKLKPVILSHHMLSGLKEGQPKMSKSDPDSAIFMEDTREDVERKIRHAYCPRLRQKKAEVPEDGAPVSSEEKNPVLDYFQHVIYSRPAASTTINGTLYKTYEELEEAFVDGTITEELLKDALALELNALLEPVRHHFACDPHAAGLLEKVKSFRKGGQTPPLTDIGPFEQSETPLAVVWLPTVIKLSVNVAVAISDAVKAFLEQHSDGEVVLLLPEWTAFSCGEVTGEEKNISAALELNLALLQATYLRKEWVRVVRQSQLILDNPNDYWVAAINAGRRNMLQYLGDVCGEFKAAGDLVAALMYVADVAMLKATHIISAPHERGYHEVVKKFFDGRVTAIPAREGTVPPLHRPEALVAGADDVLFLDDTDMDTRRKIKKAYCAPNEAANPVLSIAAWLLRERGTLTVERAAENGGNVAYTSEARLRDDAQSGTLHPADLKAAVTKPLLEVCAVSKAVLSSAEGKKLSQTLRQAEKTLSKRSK

[8] = target: T4, Tyrosyl-tRNA synthetase, putative (Trypanosoma cruzi (strain CL Brener)); assay: Trypanosoma cruzi tyrosyl tRNA synthetase (TcYRS) SOP; type: functional; settings: 30 µM
[9] = target: Chromo domain-containing protein 1 (Saccharomyces cerevisiae (strain ATCC 204508 / S288c) (Baker's yeast)) (UniProt P32657); assay: ScCHD-1 Enzyme Inhibition Assay; type: functional; settings: 30 µM; also: in the data most compounds retested in dose-response had high values
Sequence of Chromo domain-containing protein 1 (Saccharomyces cerevisiae (strain ATCC 204508 / S288c) (Baker's yeast)) (P32657 whole entry, the tested form may be a part): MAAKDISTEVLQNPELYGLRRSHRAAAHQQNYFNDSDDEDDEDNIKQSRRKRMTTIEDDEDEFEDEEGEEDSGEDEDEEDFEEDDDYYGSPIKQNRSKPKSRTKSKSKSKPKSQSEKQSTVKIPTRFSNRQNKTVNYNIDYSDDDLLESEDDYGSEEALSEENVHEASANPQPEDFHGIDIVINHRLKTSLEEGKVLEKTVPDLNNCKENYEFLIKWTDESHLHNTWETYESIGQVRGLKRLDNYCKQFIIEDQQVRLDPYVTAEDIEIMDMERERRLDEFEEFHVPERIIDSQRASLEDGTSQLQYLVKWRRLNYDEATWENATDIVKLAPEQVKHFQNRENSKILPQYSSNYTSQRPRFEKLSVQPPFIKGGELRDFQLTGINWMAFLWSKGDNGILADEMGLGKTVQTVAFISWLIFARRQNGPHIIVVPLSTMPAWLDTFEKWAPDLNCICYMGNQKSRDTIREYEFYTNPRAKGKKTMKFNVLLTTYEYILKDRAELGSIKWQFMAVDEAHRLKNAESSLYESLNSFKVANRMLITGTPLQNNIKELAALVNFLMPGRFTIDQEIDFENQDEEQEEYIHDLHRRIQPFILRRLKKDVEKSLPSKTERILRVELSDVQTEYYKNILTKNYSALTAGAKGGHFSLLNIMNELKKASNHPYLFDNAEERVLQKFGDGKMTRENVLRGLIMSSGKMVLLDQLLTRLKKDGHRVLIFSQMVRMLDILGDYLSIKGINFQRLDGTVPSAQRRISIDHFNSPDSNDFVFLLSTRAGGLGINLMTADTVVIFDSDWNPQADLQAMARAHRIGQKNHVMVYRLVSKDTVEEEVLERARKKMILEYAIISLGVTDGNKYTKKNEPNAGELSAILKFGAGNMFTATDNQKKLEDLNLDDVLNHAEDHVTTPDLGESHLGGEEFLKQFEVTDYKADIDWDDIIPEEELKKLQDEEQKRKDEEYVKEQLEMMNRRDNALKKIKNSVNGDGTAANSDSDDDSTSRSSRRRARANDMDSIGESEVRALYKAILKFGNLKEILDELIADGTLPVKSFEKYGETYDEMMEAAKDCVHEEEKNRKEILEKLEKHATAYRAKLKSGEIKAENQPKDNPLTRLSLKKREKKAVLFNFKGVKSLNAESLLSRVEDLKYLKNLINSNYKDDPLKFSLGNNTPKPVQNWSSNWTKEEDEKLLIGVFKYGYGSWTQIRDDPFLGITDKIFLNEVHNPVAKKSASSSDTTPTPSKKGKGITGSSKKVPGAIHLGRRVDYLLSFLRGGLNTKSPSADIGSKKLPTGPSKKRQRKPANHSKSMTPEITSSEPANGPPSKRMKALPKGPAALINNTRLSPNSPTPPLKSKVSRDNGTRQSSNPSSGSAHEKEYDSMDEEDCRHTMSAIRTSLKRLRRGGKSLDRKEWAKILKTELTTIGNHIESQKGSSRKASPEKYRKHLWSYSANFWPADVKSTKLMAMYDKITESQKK

SMILES	Percent Effect [1] [%]	Percent Effect [2] [%]	Percent Effect [3] [%]	Percent Effect [4] [%]	Percent Effect (Trypanosoma cruzi) [%]	Percent Effect [5] [%]	Percent Effect [6] [%]	Percent Effect (Homo sapiens) [%]	Percent Effect [7] [%]	Percent Effect [8] [%]	Percent Effect [9] [%]
COC(=O)[C@H](C)NC(=O)c1cc(-c2cccc(Cl)c2)no1	-6.04	5.26	-4.37	-0.548	2.43	-4.73	21.2	6.45	5.32	10.4	-8.08
CCCN1CCC(NC(=O)NCCc2nc(CC)c(C)s2)CC1	-5.41	5.41	-6.84	24.7	4.1	33.3	8.54	-11.4	9.9	13.4	-9.25
Cc1nn(C)c(N(C)C)c1CNCC(O)COc1ccccc1 (stereo not given)	-3.8	5.48	-12.3	0.598	4.11	2.27	17.4	-13.8	5.38	17.5	-1.71
Cn1ccnc1COc1ccc(CN2CCN(CCO)CC2)cc1	-4.05	20.8	-12.5	-0.317	-3.18	-3.2	5.07	29.4	10.7	2.44	-9.14
CC(C(=O)N1CCCN(c2ncccc2C#N)CC1)n1cccn1 (stereo not given)	-3.42	10.5	0.522	-3.82	-6.63	4.68	4.32	3.06	5.42	11.1	-6.77
CC(C)c1nn(C)c(N(C)C)c1CNCCC(=O)N(C)C	-2.63	0	-11.4	-2.27	2.15	0.719	5.16	-16.3	-0.493	3.7	0.33
Cc1ccccc1CSc1nc(N)cc(N2CCOC(C(N)=O)C2)n1 (stereo not given)	-5.78	2.7	-2.45	-7.55	-4.4	0.248	10	22.4	6.45	11.1	-1.13
Cc1cccc(-n2c(C)cc(C(=O)N3CCn4c(C)nnc4C3)c2C)c1	-3.26	10.5	-12.3	9.36	2.15	-3.6	7.19	3.33	11.3	16.1	-0.518
CC(=O)N1CCCC1c1ccc(C(=O)N2CCOCC2)s1 (stereo not given)	-6.72	-2.7	2.48	-7.62	-4.2	-2.23	-0.601	26.2	-2.15	-3.7	4.51
Cc1[nH]c(=O)[nH]c(=O)c1CN1CCCC(CCc2ccccc2)C1 (stereo not given)	-1.15	2.7	-3.11	8.59	-5.02	0.952	18.1	-0.602	4.76	17.1	-3.68
CCc1nc(CN2CCN(C(=O)CCc3ccccc3)CC2)cs1	-6.36	19	-2.93	5.39	-1.95	2.8	16.5	3.67	-1.04	17.7	-23.8
COc1cccc(CCC(=O)N2CCCC(n3cc(C)cn3)C2)c1 (stereo not given)	0.219	-3.8	11.1	-1.76	-0.923	9.25	1.03	-7.62	-5.21	0	-20
Cc1cc(CN2CCOC(CN(C)c3cccnn3)C2)no1 (stereo not given)	-4.31	0	18.6	-5.84	3.23	-0.21	6.39	1.91	0.952	2.35	-18.6
Nc1cc(CCCNC(=O)NC2CC2)nn1-c1ccccc1	-3.6	5.48	1.41	-7.75	-6.27	-6.82	14.7	3.12	0	5	-2.26
Cc1nccn1-c1cc(CNC(=O)CCC2CCCO2)ccn1 (stereo not given)	-0.34	26.3	1.23	-7.85	3.08	1.8	18.9	3.69	8.37	28.4	-9.77
Cc1ccc(NC2CCN(C(=O)c3c(C)noc3C)CC2)nn1	-4.36	13.2	0.922	9.85	7.33	-0.766	3.68	-4.46	3.43	12.2	-7.4
CN(C)[C@@H]1CCN(C(=O)NC2CCCC2)[C@H]1Cc1cnn(C)c1	-4.9	2.67	-90.2	5.44	-0.197	2.1	7.84	-0.845	1.06	-3.85	1.31
CCc1ncc2c(n1)CN(Cc1nc(-c3ccsc3)no1)CC2	-3.47	-18.4	-15.2	-3.23	-1.77	-0.719	7.02	-16.8	9.36	-1.24	8.2
Cn1ccnc1CN1CCCN(C(=O)c2ccc(Cl)o2)CC1	-4.86	0	-1.55	4.15	1.4	1.44	3.13	-16.8	2.46	1.24	0.744
CC(C)(C)c1ccc(C2(C(=O)NCCCS(C)(=O)=O)CC2)cc1	-2.57	7.79	1.11	4.51	-7.77	-1.38	7.16	0.292	1.07	6.17	-0.462
